# According to PubChem BioAssay (NCI):
# Compounds without any hit were thinned out: in the full panel of roughly 83,000, 20% have a hit.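 Growth was measured after 48 h exposure to one concentration of compound in 96-well plates. Values under 10 count as active.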 Active and inactive are the calls of the source.
# System: HCT-116 colon
# Test: NCI-60 one-dose screen, 48 h (100 = growth as untreated, 0 = no growth, -100 = all killed)
# Conditions: 10 µM
row,Structure (SMILES),growth
1,COc1ccc(-c2onc(N)c2-c2cc(OC)c3c(c2)OCO3)cc1,15.5% (inactive)
2,C[C@]12CC[C@@H]3c4ccc(O)cc4CC[C@H]3[C@@H]1CC[C@@H]2NS(=O)(=O)c1ccc(C(F)(F)F)cc1,18.5% (inactive)
3,O=C(CSc1nnc(-c2ccc(Cl)cc2)o1)Nc1ccc(C(=O)/C=C/c2ccc(Cl)cc2)cc1,103% (inactive)
4,Cc1cc(CCNC=O)c(C)c2c1sc1ccccc12,94% (inactive)
5,COc1cc2cc(Oc3ccc(NC(=O)c4ccc(Cl)c(C(F)(F)F)c4)cc3)c(C)nc2cc1OC,8.43% (active)
6,CC(C)(C)c1ccc(S(=O)(=O)N[C@H]2CC[C@H]3[C@@H]4CCc5cc(O)ccc5[C@H]4CC[C@]23C)cc1,22.1% (inactive)
7,COc1cc2cc(Oc3ccc(NC(=O)c4cccc(C(F)(F)F)c4)cc3)c(C)nc2cc1OC,18.1% (inactive)
8,COc1ccc(/C=C2\CCCC3=C2NC(N)=NC3c2ccc(OC)c(OC)c2)cc1OC (stereo not given),7.91% (active)
9,Cc1c(Cl)cccc1NC(=O)CN1CCOCC1,97% (inactive)
10,CC(C)(C)OC(=O)N1CCc2c(sc3ncnc(N/N=C/c4ccc(Br)cc4)c23)C1,47.3% (inactive)
11,CCCCc1oc2ccccc2c1C(=O)c1cc(I)c(OCCN(CC)CC)c(I)c1,-61.4% (active)
12,CCc1c2c(nc3ccc(OC(=O)N4CCC(N5CCCCC5)CC4)cc13)-c1cc3c(c(=O)n1C2)COC(=O)[C@]3(O)CC,22% (inactive)
13,NS(=O)(=O)Oc1ccc(-c2ccc3sccc3c2)cc1,95.3% (inactive)
14,O=C(Nc1ccc(OS(=O)(=O)c2ccccc2)cc1)C1CCCCC1,72.1% (inactive)
15,S=c1cnc2ccccc2[nH]1,88.3% (inactive)
16,COc1cc(-c2nn(-c3cccc(NC(=O)NCCNC(=O)c4cccc(C(F)(F)F)c4)c3)cc2-c2ccncc2)ccc1Cl,24.4% (inactive)
17,C[C@@H](O)[C@H]1C(=O)N2C(C(=O)O)=C(SCCN=CN)C[C@H]12,-24.8% (active)
18,CC[C@@H](C(=O)[C@@H](C)[C@@H](O)[C@H](C)[C@@H]1O[C@@H]([C@@H](CC)C(=O)O)CC[C@@H]1C)C1O[C@]2(C=CC(=O)[C@]3(CC[C@@](C)([C@H]4CC[C@](O)(CC)[C@H](C)O4)O3)O2)[C@H](C)C[C@@H]1C (stereo not given in full),32.6% (inactive)
19,CCC(c1ccc(OC)cc1)C(CC)c1ccc(O)c(CN2CCN(C)CC2)c1 (stereo not given),29.1% (inactive)
20,COc1ccc(C(=O)N2C=Cc3ccccc3C2C#N)cc1 (stereo not given),115% (inactive)

row,Structure (SMILES),growth
1,Cc1cc(SC#N)cc(C(C)(C)C)c1O,70.9% (inactive)
2,COc1ccc(-c2n[nH]nc2-c2cc(OC)c3c(c2OC)OCO3)cc1,25.6% (inactive)
3,CN1C(C(=O)Nc2ccccn2)=C(O)c2sc(Cl)cc2S1(=O)=O,100% (inactive)
4,Clc1ccc2c(c1)C(N1CCNCC1)=Nc1ccccc1O2,36.2% (inactive)
5,CC(C)(C)c1ccc(S(=O)(=O)N[C@H]2CC[C@H]3[C@@H]4CCc5cc(O)c([N+](=O)[O-])cc5[C@H]4CC[C@]23C)cc1,32.6% (inactive)
6,COc1cc(-c2csc(NC(=O)Nc3ccc(Cl)c(C(F)(F)F)c3)n2)cc(OC)c1OC,-19.6% (active)
7,Brc1ccc2c(c1)-c1ccccc1C1=NCCN12,-12.6% (active)
8,CC(C)N(CCOc1cccc(-c2nc3sccn3c2-c2ccnc(S(C)(=O)=O)n2)c1)C(C)C,44.9% (inactive)
9,Cc1ccc(/C=C/C(=O)C(=O)/C=C/c2ccc(C)cc2)cc1,-36.8% (active)
10,O=C(Nc1cc(Cl)cc2c1-c1ccc(Cl)cc1C2O)C(Cl)Cl (stereo not given),51.1% (inactive)
11,COc1cc(Cc2cc(-c3ccccc3)n[nH]c2=O)cc(OC)c1OC,16.3% (inactive)
12,Cc1cc(C(C#N)c2ccc(Cl)cc2)c(Cl)cc1NC(=O)c1cc(I)cc(I)c1O (stereo not given),7.35% (active)
13,C/C=C/C1=CN2C(=O)c3cc(OC4OC(C)C(NC)C(C)(O)C4O)c(C)c(O)c3N=C[C@@H]2C1 (stereo not given in full),1.59% (active)
14,CNC(=O)c1c(I)c(NC(C)=O)c(I)c(C(=O)O)c1I,121% (inactive)
15,COc1ccc(Nc2cnc3cc(NS(=O)(=O)c4ccc(C)cc4)ccc3n2)cc1,79.6% (inactive)
16,COc1cc(-c2nn(-c3ccc(NC(=O)NCCCNC(=O)c4ccccc4)cc3)cc2-c2ccncc2)ccc1Cl,9.58% (active)
17,OCC1OC(n2ccc3c(NO)ncnc32)C(O)C1O (stereo not given),-33.1% (active)
18,C[C@]12CC[C@@H]3c4ccc(OS(=O)(=O)O)cc4CC[C@H]3[C@@H]1CC[C@@H]2NS(=O)(=O)c1ccc(-c2ccccc2)cc1,36.2% (inactive)
19,CCN1CCN(CCC(=O)Nc2cccc(-n3cc(-c4ccncc4)c(-c4ccc(Cl)c(OC)c4)n3)c2)CC1,5.22% (active)
20,COc1ccc(-c2nnc(SCC(=O)Nc3ccc(C(=O)/C=C/c4ccccc4)cc3)n2-c2ccccc2)cc1OC,17% (inactive)
